Assay outcomes as filed in PubChem.
The list is not random: actives were taken first. Their share in the collection is about 2.7%.
Integrin act MD – qHTS for Activators of Integrin-Mediated Alleviation for Muscular Dystrophy | Potency, µM (titrated, usually from 38.3 µM), without a hit: at the highest dose activation, most hits filed as activators | 350,000 compounds, 0.064% hits | alpha7betagal myoblasts, beta-gal FDG fluorescence, 48 h;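 note: 100% = response of the positive control SU9516; nearly all actives have a fitted effect of over 60% in size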
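Alpha7betagal+/- myoblasts (passage 13) were plated 16-24 hr, then exposed to compounds (1:260 dilution of DMSO stock) for 48 hours at 37C. After MPER lysis, β-galactosidase reporter activity was read as FDG fluorescence (ex 480/em 540) after 30 minutes.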
GLP1R ag – qHTS of GLP-1 Receptor Agonists. AID 624172, 2012. Potency, µM (doses to about 45.6 µM), inactives show at the top dose activation, most hits filed as activators. Glucagon-like peptide 1 receptor (Homo sapiens), P43220. HEK293 GLP-1R CRE-luciferase, luminescence, 4-6 h; cells express a hypersensitive GLP-1R form. 380,000 compounds, 0.007% hits; note: % of control where 0% means no effect
Target sequence (P43220 whole entry, looked up): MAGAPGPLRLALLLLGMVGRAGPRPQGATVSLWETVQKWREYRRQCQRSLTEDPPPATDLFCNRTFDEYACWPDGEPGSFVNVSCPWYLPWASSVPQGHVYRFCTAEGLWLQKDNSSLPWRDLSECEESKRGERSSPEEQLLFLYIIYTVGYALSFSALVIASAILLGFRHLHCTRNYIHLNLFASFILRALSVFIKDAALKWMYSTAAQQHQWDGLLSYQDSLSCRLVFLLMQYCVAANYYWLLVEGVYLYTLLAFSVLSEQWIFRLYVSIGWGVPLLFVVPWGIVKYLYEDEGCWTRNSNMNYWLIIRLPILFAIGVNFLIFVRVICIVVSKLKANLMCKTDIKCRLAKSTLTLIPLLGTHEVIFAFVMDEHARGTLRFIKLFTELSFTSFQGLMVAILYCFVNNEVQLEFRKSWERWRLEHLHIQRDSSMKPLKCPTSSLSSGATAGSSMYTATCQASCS
HEK293 tox – qHTS of GLP-1 Receptor Inverse Agonists: Cytotox Screen; HEK293 cAMP-luciferase reporter cells, luminescence, 24 h; Potency, µM (doses to about 38.3 µM), for the others: at the top dose activity change, negative = inhibition, hits mostly inhibitors; 410,000 compounds, 0.13% hits;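 note: loss of luciferase light is scored as toxicity; % is set by controls: 0 for no effect and ±100 for the full control effect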
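To flag toxic compounds, the library was rerun on cells for 24 hr at 37 deg C and 5% CO2. Viability-linked luminescence was captured 12 min after adding luciferase detection reagent.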
GLP1R inv ag – qHTS of GLP-1 Receptor Inverse Agonists (Inhibition Mode) | Glucagon-like peptide 1 receptor (Homo sapiens), P43220 | HEK293 GLP-1R CRE-luciferase, luminescence, 24 h; GLP-1R form is constitutively active | Potency, µM (top dose mostly 38.3 µM), for inactives: at the top dose activity change, negative = inhibition, actives largely listed as inhibitors | 410,000 compounds, 1.6% hits; note: % is set by controls: 0 for no effect and ±100 for the full control effect; nearly all actives have a fitted effect of over 55% in size
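Stable HEK293 clone (constitutively active GLP-1R + cAMP-response luciferase); 200 cells/uL plated, 12 h pre-culture, compound 24 hr, 37 deg C/5% CO2; detection reagent 12 min RT; luminescence.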
BRCA1 expr up – qHTS Assay to Identify Small Molecule Activators of BRCA1 Expression; MCF7-BRCA1-FFLuc reporter, luminescence, 48 h; response scale: scaled: vehicle 0%, 10 µM genistein 100%; Potency, µM (doses to about 46.1 µM), inactives show at the highest dose activation, usual class: activators; 380,000 compounds, 1.1% hits; AID 624202, 2012; note: nearly all actives have a fitted effect of over 80% in size
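MCF7-BRCA1-FFLuc cells, 2000/well in phenol-red-free MEM, attached 2 h then treated 48 h at 37 C. Luciferase luminescence read 15 min after reagent; normalized to genistein maximum activation (10microM) and DMSO, concentration-response fitted.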
Starred values were filed as active, the others as inactive; ? = inconclusive; . = no result shown. Calls come from the whole dose curve; as a rule, active = well fitted curve in the direction sought with a large enough effect; inconclusive = small, poorly fitted or top-dose-only effect, or another doubt; inactive = no such curve, though single readings can be large; an effect the other way counts as inactive or inconclusive. Potency is the fitted concentration of half-maximal effect.

SMILES | Integrin act MD | GLP1R ag | HEK293 tox | GLP1R inv ag | BRCA1 expr up
C(=Nc1ccc(/C=C/c2ccnc3ccccc23)cc1)c1ccc2c(c1)OCO2 | . | . | . | . | 15%
COCCN=C1NN=C(c2ccc(C)c([N+](=O)[O-])c2)CS1 | -37% | 20% | 2% | 27% | 3.2µM*
C[C@@H]1CN([C@H](C)CO)C(=O)c2cc(NC(=O)Nc3ccc(C(F)(F)F)cc3)ccc2O[C@H]1CN(C)S(=O)(=O)c1ccc(Cl)cc1 | 0% | -3% | -28% | 3.2µM* | -23%
O=C(CCl)N=c1sccn1Cc1cccc2ccccc12 | -22% | 3% | -2% | ? | -82%
CC(C)Cn1c(N)c(C(=O)COC(=O)c2ccc(Br)cc2)c(=O)n(C)c1=O | -15% | -1% | -8% | 10µM* | -3%
O=C(NC1CCCCC1)c1cc(-c2cccc(Cl)c2)on1 | 14% | 8% | 6% | 30% | 4.5µM*
CCC(=O)Nc1sc2c(c1C(=O)Nc1ccccc1C)CCC(C)C2 (stereo not given) | . | . | 1% | 1% | .
COc1ccc(-c2csc(NCCc3nc4cc(Cl)c(N5CCCCC5)cc4n3CCOCCO)n2)cc1 | -1% | 3% | 2% | ? | -36%
CCc1ccc(NC(=O)Cn2c(=O)n(Cc3nc(C)no3)c(=O)c3cc4c(cc32)OCO4)cc1 | . | . | 0% | 9% | .
Cc1ccc2c(CC(=O)Nc3c(C(=O)c4ccc(F)cc4)oc4ccccc34)coc2c1 | . | . | 7% | 1% | .
Cc1ccc(N/N=C/c2c(O)cc(C)oc2=O)cc1 | 22% | -29% | -17% | ? | -5%
CC(C)Cn1c(CN2CCN(C)C(CCO)C2)nc2ccccc21 (stereo not given) | 6% | 0% | -4% | -5% | -2%
CCN(CC)C(=O)CCc1nnc(Cc2cccc(C(F)(F)F)c2)o1 | 6% | 8% | -4% | -5% | 10µM*
CC(=O)Oc1cccc(Nc2ncnc3ccccc23)c1 | ? | 1% | -7% | 21% | 5%
C/C(=N\NC(=O)c1cccs1)C(C)(C)C | 6% | 2% | -19% | -1% | 52%
Cc1onc(-c2ccccc2Cl)c1C(=O)NC(=S)Nc1ccc(C(C)(C)C)cc1 | 3% | -4% | ? | -73% | -43%
c1ccc(CN2CCCC3(CCCN(Cc4nc(CC5CC5)no4)C3)C2)cc1 (stereo not given) | 8.9µM* | -7% | 13% | ? | -9%
NC(N)=N/N=C/c1ccc(OS(=O)(=O)c2ccccc2)cc1 | -61% | -5% | ? | 6.3µM* | -43%
CCCCCCCCCCCCOC(=O)N1CCN(/[N+]([O-])=N/Oc2ccc([N+](=O)[O-])cc2[N+](C)=O)CC1 | . | . | . | . | 10%
O=C(CCCN1C(=O)/C(=C\c2ccccc2)SC1=S)Nc1ccc(O)cc1 | -66% | -3% | 10µM* | ? | -87%
O=C(c1ccccc1)c1c[nH]c(C(=O)NNc2ccccc2)c1 | -8% | 6% | 12% | 2.5µM* | 1%
Cc1c(/C=C(\C#N)C(=O)Nc2cccc(Cl)c2)c2ccccc2n1Cc1ccccc1Cl | . | . | 0% | -4% | .
Cc1cc(C)nc(CCNC(=O)c2cc(COc3ccccc3)on2)n1 | 15% | -3% | -3% | 23% | 7.9µM*
C/C=C/c1ccc(OCC(=O)OCc2csc(Nc3ccc(C)cc3)n2)c(OC)c1 | 0% | 0% | 15% | -20% | 11µM*
CNc1ccc(C=O)cc1Cl | . | . | . | . | 32%
SMILES | Integrin act MD | GLP1R ag | HEK293 tox | GLP1R inv ag | BRCA1 expr up
Fc1cccc(CN2CCc3nc(Nc4ccc5c(c4)OCCO5)ncc3C2)c1F | . | . | -3% | ? | .
COc1ccc(-c2nsc3c(N4CCCCC4C)ncnc23)cc1 (stereo not given) | -1% | -12% | 39% | 0.28µM* | -77%
COc1ccc(C(CNC(=O)c2cccc(NS(=O)(=O)c3ccc(C)c(F)c3)c2)N(C)C)cc1 (stereo not given) | -39% | 10% | -18% | 11µM* | -7%
CCc1ccc(CN2CCC(C(=O)Nc3ccc(Oc4ccccc4)nc3)CC2)o1 | -47% | 15% | -10% | 8.9µM* | -4%
CC(C)Oc1ccc(C(=O)NCC(c2ccc(N(C)C)cc2)N2CCCC2)cc1 (stereo not given) | . | . | 8% | ? | .
Cc1ccc(C(=O)c2c(C)oc3c2C(=O)C(=O)c2ccccc2-3)cc1 | -61% | -29% | 5µM* | ? | -72%
O=C(c1ccccc1)N1CCC(=O)N1c1ccccc1 | 2% | -6% | -5% | 7% | -7%
Cc1c(N=C/C=C2/N(C)c3ccccc3C2(C)C)c(=O)n(-c2ccccc2)n1C | 0% | ? | ? | ? | -13%
CN(C)CCCNc1oc(-c2cccc(Cl)c2)nc1C#N | 0% | -2% | -2% | 6.3µM* | -7%
CCC1CCCCN1S(=O)(=O)c1ccc(NC(=O)C2CC(=O)N(C(C)(C)C)C2)cc1 (stereo not given) | 1% | 9% | 1% | 14% | 11µM*
C=CCNC(=O)c1onc(CSc2ccc(Cl)cc2)c1C(=O)NCC=C | 20% | 32% | ? | 13µM* | -3%
O=C(NCc1ccco1)c1ccc(Cn2c(SCc3ccc(F)cc3)nc3cccnc32)cc1 | . | . | -22% | -12% | .
Cc1nnc(NC(=O)c2cc3ccccc3o2)s1 | 2% | 10% | -5% | 14% | 7.1µM*
COc1ccc(C(CNC(=O)c2oc3ccc(OC)cc3c2C)N2CCCC2)cc1 (stereo not given) | -36% | 2% | -7% | ? | -44%
CCN1CCN(c2ncnc3c2c(-c2ccccc2)cn3-c2ccc(F)cc2)CC1 | -9% | 4% | 3% | -6% | -14%
CCOc1ccc(NC(=O)CC2CC(C)(C)OC2=O)cc1 (stereo not given) | 30% | -5% | -9% | 17% | 5%
Oc1ccc(-c2nc3ccccc3nc2-c2ccccc2)cc1 | -10% | 24% | -30% | 4µM* | 17%
C/C(=N\NC(=S)NCCc1ccccc1)c1ccc(C)cc1 | 0% | 2% | 10µM* | ? | -20%
CN(/N=C/c1cc(Cl)cc(Cl)c1O)c1c(Cl)cccc1[N+](=O)[O-] | -15% | 9% | -2% | 8.9µM* | -61%
CCCCCC[n+]1c(-c2ccc(Cl)cc2Cl)csc1Nc1ccccc1 | -24% | -2% | 4% | 10µM* | -19%
COc1ccccc1CNC(=O)Cc1ccc(OC)c(OC)c1 | 25% | 7% | -11% | -2% | -20%
S=C(Nc1ccc(Br)cc1)Nc1ccc2c(c1)OCCO2 | -15% | 5% | -15% | ? | 11µM*
O=C(NCCCc1nc2ccccc2n1Cc1ccc(Cl)cc1)c1ccco1 | . | . | 10% | -10% | .
COc1ccc(-c2cc3nc(C)c(CCC(=O)NCc4ccccc4Cl)c(C)n3n2)c(OC)c1 | . | 3% | 26% | 0% | 5%
CC(C)(C)c1ccc(NC(=O)COC(=O)C2(C)CC2(Cl)Cl)cc1 (stereo not given) | -29% | 1% | -24% | 3.5µM* | 87%
CCOc1ccc(C(=O)Nc2ccc3nc(Nc4cccc(C(F)(F)F)c4)cc(C)c3c2)cc1OCC | . | 0% | 1% | -6% | -5%
COc1ccc(/C=C/C(=O)Nc2ccc3nc4c(c(Nc5ccccc5OC)c3c2)CCCC4)cc1 | . | . | ? | 8.9µM* | .
